# Results reported in PubChem BioAssay (NCATS).
# Records with an inconclusive call do not appear. Unmarked numbers belong to inactive results. Activity calls are given as the source filed them. The call rests on the fitted dose curve; in most records, active means well fitted curve in the direction sought with a large enough effect; inconclusive means small, poorly fitted or top-dose-only effect, or another doubt; inactive means no such curve, though single readings can be large; an effect the other way counts as inactive or inconclusive.
# Columns and labels:
# [1] = Quantitative High-Throughput drug screen in 47 multiple myeloma cell lines against the NCATS MIPE library collection: KMS20_JCRB cell viability assay (AID 1918973); further: nearly all actives have a fitted effect of over 45% in size
# How it was run: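 CellTiter-Glo ATP luminescence gave viability after 48 h compound treatment at 37C of 500 multiple myeloma cells per well. Normalisation used DMSO-only wells as 100% and media-only wells as 0% viability; primary qHTS of approved and investigational drugs.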
# [2] = Quantitative High-Throughput drug screen in 47 multiple myeloma cell lines against the NCATS MIPE library collection: MMM1_PLB cell viability assay (AID 1918976); further: nearly all actives have a fitted effect of over 35% in size
# How it was run: (§1)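 Inhibition of viability over 48 h was scored by ATP content (CellTiter-Glo) in 500-cell wells. Zero and full viability were defined by media-only and DMSO-only wells.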
# [3] = Quantitative High-Throughput drug screen in 47 multiple myeloma cell lines against the NCATS MIPE library collection: MOLP8_DSMZ cell viability assay (AID 1918977); further: nearly all actives have a fitted effect of over 45% in size
# How it was run: as §1
# [4] = Quantitative High-Throughput drug screen in 47 multiple myeloma cell lines against the NCATS MIPE library collection: NCIH929_DSMZ cell viability assay (AID 1918978); further: nearly all actives have a fitted effect of over 35% in size
# How it was run: as §1
# [5] = Quantitative High-Throughput drug screen in 47 multiple myeloma cell lines against the NCATS MIPE library collection: OCIMY1_PLB cell viability assay (AID 1918979); further: nearly all actives have a fitted effect of over 35% in size; on viability: series mostly up to about 46 µM
# How it was run: as §1
# [6] = Quantitative High-Throughput drug screen in 47 multiple myeloma cell lines against the NCATS MIPE library collection: MM1R_ATCC cell viability assay (AID 1918981); further: nearly all actives have a fitted effect of over 35% in size
# How it was run: as §1
# [7] = Quantitative High-Throughput drug screen in 47 multiple myeloma cell lines against the NCATS MIPE library collection: LP1_DSMZ cell viability assay (AID 1918982); further: nearly all actives have a fitted effect of over 35% in size
# How it was run: as §1
# [8] = Quantitative High-Throughput drug screen in 47 multiple myeloma cell lines against the NCATS MIPE library collection: KMS28PE_JCRB cell viability assay (AID 1918983); further: nearly all actives have a fitted effect of over 35% in size
# How it was run: as §1
# [9] = Quantitative High-Throughput drug screen in 47 multiple myeloma cell lines against the NCATS MIPE library collection: L363_DSMZ cell viability assay (AID 1918984); further: nearly all actives have a fitted effect of over 40% in size
# How it was run: as §1
# [10] = Quantitative High-Throughput drug screen in 47 multiple myeloma cell lines against the NCATS MIPE library collection: OPM1_PLB cell viability assay (AID 1918989); further: nearly all actives have a fitted effect of over 40% in size
# How it was run: as §1
# [11] = Quantitative High-Throughput drug screen in 47 multiple myeloma cell lines against the NCATS MIPE library collection: SKMM1_PLB cell viability assay (AID 1919863); settings: SKMM1 myeloma viability, CellTiter-Glo ATP, 48 h; viability: stronger effect = lower value; further: nearly all actives have a fitted effect of over 35% in size; on viability: series mostly up to about 46 µM
# How it was run: as §1
# [12] = Quantitative High-Throughput drug screen in 47 multiple myeloma cell lines against the NCATS MIPE library collection: U266_ATCC cell viability assay (AID 1919864); further: nearly all actives have a fitted effect of over 35% in size
# How it was run: as §1
# [13] = Quantitative High-Throughput drug screen in 47 multiple myeloma cell lines against the NCATS MIPE library collection: XG6_PLB cell viability assay (AID 1919865); further: nearly all actives have a fitted effect of over 40% in size
# How it was run: as §1
# [14] = Quantitative High-Throughput drug screen in 47 multiple myeloma cell lines against the NCATS MIPE library collection: VP6_DJ cell viability assay (AID 1919867); further: nearly all actives have a fitted effect of over 40% in size
# How it was run: as §1
# [15] = Quantitative High-Throughput drug screen in 47 multiple myeloma cell lines against the NCATS MIPE library collection: KMS26_JCRB cell viability assay (AID 1918975); further: nearly all actives have a fitted effect of over 45% in size
# How it was run: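 Luminescent ATP measurement with CellTiter-Glo gives viability, scaled between DMSO-only wells (100%) and media-only wells (0%). Cells, 500 per well, faced library compounds for 48 hours at 37C.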
# [16] = Quantitative High-Throughput drug screen in 47 multiple myeloma cell lines against the NCATS MIPE library collection: MM1S_ATCC cell viability assay (AID 1918980); further: nearly all actives have a fitted effect of over 45% in size
# How it was run: as §1
# [17] = Quantitative High-Throughput drug screen in 47 multiple myeloma cell lines against the NCATS MIPE library collection: OCIMY7_PLB cell viability assay (AID 1918987); further: nearly all actives have a fitted effect of over 65% in size
# How it was run: as §1
# [18] = Quantitative High-Throughput drug screen in 47 multiple myeloma cell lines against the NCATS MIPE library collection: OCIMY5_PLB cell viability assay (AID 1918988); further: nearly all actives have a fitted effect of over 65% in size
# How it was run: as §1
# [19] = Quantitative High-Throughput drug screen in 47 multiple myeloma cell lines against the NCATS MIPE library collection: XG1_PLB cell viability assay (AID 1919866); further: nearly all actives have a fitted effect of over 35% in size
# How it was run: as §1
# [20] = Quantitative High-Throughput drug screen in 47 multiple myeloma cell lines against the NCATS MIPE library collection: KMS34_JCRB cell viability assay (AID 1918985); further: nearly all actives have a fitted effect of over 40% in size
# How it was run: as §1
# Potency means the concentration at half of the fitted maximal effect.
structure (smiles),measurement,setting,value
Nc1[nH]c(=O)ncc1F,Potency,[1],inactive
same,Potency,[2],8.33 µM (active)
same,Potency,[3],inactive
same,Potency,[4],inactive
same,Potency,[5],inactive
same,Potency,[6],inactive
same,Potency,[7],inactive
same,Potency,[8],inactive
same,Potency,[9],inactive
same,Potency,[10],inactive
same,viability,[11],117%
same,Potency,[12],2.64 µM (active)
same,Potency,[13],26.4 µM (active)
same,Potency,[14],20.9 µM (active)
O=C(O)C1CCCN(CCC=C(c2ccccc2)c2ccccc2)C1 (stereo not drawn),Potency,[1],inactive
same,Potency,[15],inactive
same,Potency,[2],inactive
same,Potency,[3],0.0059 µM (active)
same,Potency,[4],inactive
same,Potency,[16],9.35 µM (active)
same,Potency,[6],inactive
same,Potency,[17],inactive
same,Potency,[18],inactive
same,Potency,[10],inactive
same,viability,[11],122%
same,Potency,[13],inactive
same,Potency,[19],inactive
Nc1nc(F)nc2c1ncn2[C@@H]1O[C@H](CO)[C@@H](O)[C@@H]1O,Potency,[1],0.264 µM (active)
same,Potency,[2],0.469 µM (active)
same,Potency,[3],0.166 µM (active)
same,Potency,[5],0.469 µM (active)
same,Potency,[6],0.166 µM (active)
same,Potency,[7],0.59 µM (active)
same,Potency,[8],0.372 µM (active)
same,Potency,[9],0.148 µM (active)
same,Potency,[20],0.296 µM (active)
same,Potency,[18],0.0743 µM (active)
same,Potency,[10],0.743 µM (active)
same,Potency,[11],0.332 µM (active)
same,Potency,[12],0.296 µM (active)
same,Potency,[13],0.209 µM (active)
same,Potency,[19],0.418 µM (active)
same,Potency,[14],0.132 µM (active)
CC(=O)Oc1ccccc1C(=O)Nc1ncc([N+](=O)[O-])s1,Potency,[1],8.55 µM (active)
same,Potency,[15],15.2 µM (active)
same,Potency,[2],10.8 µM (active)
same,Potency,[3],34 µM (active)
same,Potency,[4],19.1 µM (active)
same,Potency,[5],42.9 µM (active)
same,Potency,[16],21.5 µM (active)
same,Potency,[6],19.1 µM (active)
same,Potency,[7],21.5 µM (active)
same,Potency,[8],38.2 µM (active)
same,Potency,[9],17.1 µM (active)
same,Potency,[20],42.9 µM (active)
same,Potency,[17],21.5 µM (active)
same,Potency,[18],13.6 µM (active)
same,Potency,[10],24.1 µM (active)
same,Potency,[11],38.2 µM (active)
same,Potency,[13],24.1 µM (active)
same,Potency,[19],30.3 µM (active)
same,Potency,[14],17.1 µM (active)
CCCOc1ccc(C(=O)OCCN(CC)CC)cc1N,Potency,[1],inactive
same,Potency,[15],inactive
same,Potency,[3],inactive
same,Potency,[5],inactive
same,Potency,[6],inactive
same,Potency,[7],inactive
same,Potency,[8],inactive
same,Potency,[20],inactive
same,Potency,[18],inactive
same,Potency,[10],inactive
same,viability,[11],118%
same,Potency,[13],inactive
same,Potency,[19],inactive
same,Potency,[14],9.35 µM (active)
COc1cc(NCc2ccc3nc(N)nc(N)c3c2C)cc(OC)c1OC,Potency,[1],7.43 µM (active)
same,Potency,[15],5.9 µM (active)
same,Potency,[2],8.33 µM (active)
same,Potency,[3],5.26 µM (active)
same,Potency,[4],3.72 µM (active)
same,Potency,[5],13.2 µM (active)
same,Potency,[6],7.43 µM (active)
same,Potency,[7],1.48 µM (active)
same,Potency,[8],14.8 µM (active)
same,Potency,[9],0.935 µM (active)
same,Potency,[20],3.72 µM (active)
same,Potency,[18],6.62 µM (active)
same,Potency,[10],5.9 µM (active)
same,Potency,[11],11.8 µM (active)
same,Potency,[12],1.48 µM (active)
same,Potency,[13],11.8 µM (active)
same,Potency,[19],3.72 µM (active)
same,Potency,[14],2.64 µM (active)
Cc1cc(NS(=O)(=O)c2ccc(N)cc2)no1,Potency,[1],inactive
same,Potency,[15],inactive
same,Potency,[3],inactive
same,Potency,[5],inactive
same,Potency,[6],inactive
same,Potency,[8],inactive
same,Potency,[9],inactive
same,Potency,[17],16.6 µM (active)
same,Potency,[10],inactive
same,viability,[11],140%
same,Potency,[12],10.5 µM (active)
same,Potency,[14],inactive
O=C(O)c1cccnc1,Potency,[1],inactive
same,Potency,[2],1.48 µM (active)
same,Potency,[3],inactive
same,Potency,[4],inactive
same,Potency,[5],inactive
same,Potency,[16],inactive
same,Potency,[6],inactive
same,Potency,[7],inactive
same,Potency,[8],inactive
same,Potency,[9],inactive
same,Potency,[10],inactive
same,viability,[11],107%
same,Potency,[12],inactive
same,Potency,[14],16.6 µM (active)
NCCCC(O)(P(=O)(O)O)P(=O)(O)O,Potency,[1],inactive
same,Potency,[2],inactive
same,Potency,[3],inactive
same,Potency,[5],inactive
same,Potency,[6],inactive
same,Potency,[7],inactive
same,Potency,[8],inactive
same,Potency,[10],inactive
same,viability,[11],137%
same,Potency,[19],inactive
CCOC(=O)[C@H](CCc1ccccc1)N[C@H]1CS[C@H](c2cccs2)CN(CC(=O)O)C1=O,Potency,[1],1.66 µM (active)
same,Potency,[2],16.6 µM (active)
same,Potency,[3],20.9 µM (active)
same,Potency,[4],5.9 µM (active)
same,Potency,[5],inactive
same,Potency,[16],0.418 µM (active)
same,Potency,[6],18.7 µM (active)
same,Potency,[8],18.7 µM (active)
same,Potency,[9],0.662 µM (active)
same,Potency,[20],10.5 µM (active)
same,Potency,[18],16.6 µM (active)
same,Potency,[10],5.9 µM (active)
same,Potency,[11],14.8 µM (active)
same,Potency,[12],5.9 µM (active)
same,Potency,[13],2.35 µM (active)
same,Potency,[19],0.935 µM (active)
same,Potency,[14],0.296 µM (active)
COc1nc(N)nc2c1ncn2[C@@H]1O[C@H](CO)[C@@H](O)[C@@H]1O,Potency,[1],23.5 µM (active)
same,Potency,[15],inactive
same,Potency,[3],inactive
same,Potency,[4],inactive
same,Potency,[5],inactive
same,Potency,[6],inactive
same,Potency,[7],inactive
same,Potency,[8],inactive
same,Potency,[9],inactive
same,Potency,[18],inactive
same,Potency,[10],inactive
same,viability,[11],124%
same,Potency,[12],16.6 µM (active)
same,Potency,[13],inactive
same,Potency,[19],inactive
same,Potency,[14],inactive
CCOC(=O)[C@H](CCc1ccccc1)N[C@H]1CCc2ccccc2N(CC(=O)O)C1=O,Potency,[1],5.9 µM (active)
same,Potency,[2],18.7 µM (active)
same,Potency,[3],18.7 µM (active)
same,Potency,[4],26.4 µM (active)
same,Potency,[5],23.5 µM (active)
same,Potency,[16],8.33 µM (active)
same,Potency,[6],20.9 µM (active)
same,Potency,[7],20.9 µM (active)
same,Potency,[9],7.43 µM (active)
same,Potency,[18],23.5 µM (active)
same,Potency,[10],16.6 µM (active)
same,Potency,[12],18.7 µM (active)
same,Potency,[13],14.8 µM (active)
same,Potency,[19],18.7 µM (active)
same,Potency,[14],18.7 µM (active)
